The structures appear in SMILES notation. Entries with a potency or affinity are not part of this list. Results filed as inconclusive are left out. Calls of active or inactive are those of the source.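 The calls were made as follows: active = fitted half-maximal concentration for viability loss no higher than twice the top valid dose, in every repeat run; inconclusive = repeat runs disagree, flat partial loss, or poor curve fit; inactive = the rest.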

The nature of the test: IOSE-T80 viability loss, PAX8-independent line – cell-based, cherry-pick, selectivity assay for PAX8 inhibitor project, dose response (AID 687032).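 Also: cells exposed to compound for 96 h before reading.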 The settings on record: CellTiterGlo ATP luminescence, 96 h; series mostly up to 35 µM. For orientation: In ATP-based viability assays light output follows the ATP content of the culture.
As for `C[C@@H]1CN([C@H](C)CO)C(=O)c2cc(NC(=O)Nc3ccc(F)cc3)ccc2O[C@@H](C)CCCCO[C@H]1CN(C)C(=O)NC1CCCCC1`, the outcome was inactive.

As for `Cc1ccc(S(=O)(=O)Nc2ccc3c(c2)C(=O)N([C@H](C)CO)C[C@@H](C)[C@H](CN(C)Cc2ccc(Cl)c(Cl)c2)OCCCC[C@H](C)O3)cc1`, the compound was classed as inactive.

Regarding `COc1ccc(S(=O)(=O)Nc2ccc3c(c2)CC(=O)N([C@@H](C)CO)C[C@@H](C)[C@H](CN(C)Cc2ccc(C(F)(F)F)cc2)O3)cc1`, the compound was classed as inactive.

As to `C[C@@H]1CCCCO[C@@H](CN(C)C(=O)c2ccccc2)[C@H](C)CN([C@H](C)CO)C(=O)c2cc(NC(=O)Nc3ccc(C(F)(F)F)cc3)ccc2O1`, the compound was classed as inactive.

For `O=C(Cc1ccccc1)N1CC[C@H]2[C@H](CO)Nc3ccc(C4=CCCCC4)cc3[C@H]21`, the compound was called inactive.

`C[C@@H]1CCCCO[C@H](CN(C)CC2CCCCC2)[C@H](C)CN([C@@H](C)CO)C(=O)c2cc(NC(=O)Nc3ccccc3)ccc2O1`: the call was inactive.

Turning to `C[C@@H]1CN([C@H](C)CO)C(=O)c2cc(NC(=O)Nc3ccc(C(F)(F)F)cc3)ccc2O[C@@H](C)CCCCO[C@H]1CN(C)C(=O)NC1CCCCC1`, the result was inactive.

For the compound `C[C@H]1CN([C@@H](C)CO)S(=O)(=O)c2ccc(C#Cc3ccc(F)cc3)cc2O[C@@H]1CN(C)C(=O)NC1CCCCC1`, the result was inactive.

On to `C[C@@H](O)C#Cc1ccc2c(c1)O[C@H](CN(C)Cc1ccc(-c3ccccc3)cc1)[C@@H](C)CN([C@@H](C)CO)S2(=O)=O`, for which the call was inactive.

As to `C[C@H]1CCCCO[C@H](CN(C)S(=O)(=O)c2ccc(F)cc2)[C@@H](C)CN([C@@H](C)CO)C(=O)c2cc(NS(=O)(=O)c3ccc(Cl)cc3)ccc2O1`, the outcome was inactive.

For `C[C@@H]1CN([C@H](C)CO)C(=O)c2cc(NC(=O)Nc3ccc(C(F)(F)F)cc3)ccc2O[C@@H](C)CCCCO[C@H]1CN(C)S(=O)(=O)c1ccc(Cl)cc1`, the outcome was inactive.

`C[C@@H]1CN([C@H](C)CO)C(=O)c2cc(NS(=O)(=O)c3ccccc3)ccc2O[C@@H](C)CCCCO[C@@H]1CN(C)CC1CCCCC1`: the outcome was inactive.

In the case of `C[C@@H]1CN([C@H](C)CO)C(=O)c2cc(NC(=O)Nc3ccc(C(F)(F)F)cc3)ccc2O[C@@H](C)CCCCO[C@H]1CN(C)S(=O)(=O)c1ccccc1`, the compound was called inactive.

In the case of `C[C@@H]1CN([C@@H](C)CO)C(=O)c2cc(NS(=O)(=O)c3cccs3)ccc2O[C@@H](C)CCCCO[C@H]1CN(C)Cc1ccc(C(F)(F)F)cc1`, the compound was called inactive.

In the case of `C[C@@H]1CCCCO[C@@H](CN(C)C(=O)Nc2ccc(C(F)(F)F)cc2)[C@H](C)CN([C@H](C)CO)C(=O)c2cc(NS(=O)(=O)c3ccc(F)cc3)ccc2O1`, the result was inactive.

As to `Cc1ccc(S(=O)(=O)N(C)C[C@H]2Oc3cc(C#Cc4ccncc4)ccc3S(=O)(=O)N([C@H](C)CO)C[C@H]2C)cc1`, the call was inactive.

As to `C[C@@H]1CN([C@H](C)CO)C(=O)c2cc(NC(=O)Nc3ccccc3)ccc2O[C@@H](C)CCCCO[C@H]1CN(C)C(=O)Nc1ccc(C(F)(F)F)cc1`, the compound was called inactive.

`O=C(Nc1ccc(C(F)(F)F)cc1)Nc1ccc2c(c1)[C@@H]1C[C@H](CC(=O)N3CCc4ccccc4C3)O[C@H](CO)[C@@H]1O2`: the compound was called inactive.

`CC(C)CC1NC(=S)N(Cc2ccccc2)C1=O` (stereo unspecified): the outcome was inactive.

For the compound `C[C@H](CO)N1C[C@H](C)[C@H](CN(C)Cc2ccc(C(F)(F)F)cc2)OCCCC[C@H](C)Oc2ccc(NC(=O)NC3CCCCC3)cc2C1=O`, the result was inactive.

On to `C[C@@H]1CN([C@H](C)CO)C(=O)c2cc(NC(=O)c3ccccc3)ccc2O[C@@H](C)CCCCO[C@@H]1CN(C)Cc1ccc(C(F)(F)F)cc1`, for which the outcome was inactive.

With `COc1ccccc1C(=O)Nc1ccc2c(c1)C(=O)N(C)[C@@H]1CC[C@@H](CC(=O)NCc3ccc(Cl)c(Cl)c3)O[C@H]1CO2`, the compound was classed as inactive.

`C[C@@H]1CN([C@H](C)CO)S(=O)(=O)c2ccc(C#CC3CCCC3)cc2O[C@H]1CN(C)Cc1cccnc1`: the result was inactive.

On to `C[C@H]1CN([C@@H](C)CO)C(=O)Cc2cc(NC(=O)NC3CCCCC3)ccc2O[C@H]1CN(C)Cc1ccc(-c2ccccc2)cc1`, for which the compound was classed as inactive.

With `C[C@H](CO)N1C[C@H](C)[C@H](CN(C)Cc2ccc(C(F)(F)F)cc2)OCCCC[C@H](C)Oc2ccc(NS(=O)(=O)c3ccc(F)cc3)cc2C1=O`, the call was inactive.

On to `COc1ccc(-c2ccc3c(c2)[C@@H]2[C@@H](CCN2S(=O)(=O)c2ccc(OC)cc2)[C@@H](CO)N3C)cc1`, for which the compound was called inactive.

Source of the values: PubChem BioAssay.
